Data reported in ChEMBL document CHEMBL4513135, “CO-ADD screening of IQOG CSIS (Spain) compounds”.
Several values for one entry are separate records, joined by “and”; a condition that tells them apart may be missing. Equal values may be shown once. Potency and affinity values are given separately.

Columns and labels:
[1] = tested on: Staphylococcus aureus; conditions: Concentration 32 ug.mL-1; ASSAY_TEST Inhibition of Bacterial Growth; detection method Absorption (OD600); MEDIA CAMHB; plate type 384well; NBS; CORNING #3640; time 18 hr
[2] = tested on: Escherichia coli; conditions: Concentration 32 ug.mL-1, ASSAY_TEST Inhibition of Bacterial Growth, detection method Absorption (OD600), MEDIA CAMHB, plate type 384well, NBS, CORNING #3640, time 18 hr

Row | Compound | Inhibition [1] | Inhibition [2] | Inhibition ([2]; 32 ug/mL)
1 | Cc1ccc(S(=O)(=O)N2[C@H]3CC[C@@H]2CC3)cc1 | 28.46% | -2.06% | 
2 | Cc1ccc(C=C(C#N)C#N)cc1 | 8.41% | 8.38% | 
3 | Cl.ClCCN1CCCC1 | 22.74% | 7.3% | 
4 | C#CCN1CCc2nc3ncccc3c(N)c2C1.Cl | 20.08% | -15.24% | 
5 | N#CCC(=O)c1ccccc1 | 30.68% | 18.52% | 
6 | CN1CC=C(c2cccn2C)CC1.Cl | 10.31% | 19.65% | 
7 | OCC(Cc1cnc[nH]1)NCc1ccccc1 (configuration not stated) | 6.92% | 2.95% | 
8 | CCOC(=O)C1=C(C)OC(=O)CC1c1ccccc1 (configuration not stated) | 23.21% | -9.36% | 
9 | C#CCN1CCc2nc3nc(Cl)c(C#N)cc3c(N)c2C1 | 26.25% | -10.74% | 
10 | CCOC(=O)C1=C(C)NC(=O)CC1c1ccccc1 (configuration not stated) | 39.69% | -3.27% | 
11 | CCOC(=O)C1=C(OC)OC(=O)CC1c1ccccc1 (configuration not stated) | 39.56% | -6.33% | 
12 | CCOC(=O)c1cn(Cc2ccccc2)c2ccccc12 | 3.83% | -2.16% | 
13 | CCOC(=O)c1cc2cc(OC(=O)NC3CCN(Cc4ccccc4)CC3)ccc2[nH]1 | 20.68% | -6.09% | 
14 | C#CCN1CCc2nc(N)c(C#N)c(-c3ccccc3)c2C1 |  |  | -14.9% and -16.29%
15 | O=C(CBr)NCc1ccccc1 | 46.96% | 14.62% | 
16 | Nc1c2c(nc3c1C(c1ccccc1)CC(=O)N3)CCCC2 (configuration not stated) | 28.94% | 0.15% | 
17 | C#CCN(C)Cc1cc2cc(OC(=O)N(C)C)ccc2n1C | -2.15% | -5.14% | 
18 | NNC(=O)c1cn(Cc2ccccc2)c2ccccc12 | 1.65% | 1.53% | 
19 | C#CCN(C)Cc1cc2cc(OCc3ccc(OC(=O)N(C)C)c4ncccc34)ccc2n1C | 7.52% | -14.26% | 
20 | CN(C)C(=O)Oc1ccc(CCl)c2cccnc12 | 22.39% | -10.05% | 

Row | Compound | Inhibition [1] | Inhibition [2] | Inhibition ([2]; 32 ug/mL)
21 | NNC(=O)c1cccnc1 [NICOTINIC ACID HYDRAZIDE] | 11.6% | 15.76% | 
22 | [N-]=[N+]=NCC(=O)c1ccc(Br)cc1 | 26.38% | 9.41% | 
23 | O=C(N1[C@H]2CC[C@@H]1C(c1nnn[nH]1)C2)C(F)(F)F (some centres not stated) | 26.59% | -6.69% | 
24 | C#CCN1CCc2nc3nc(OC)c(C#N)cc3c(N)c2C1 | 26.45% | -2.8% | 
25 | N#Cc1cc(C#N)c(N2C3CCC2CC3)nc1N | -1.36% | 10.18% | 
26 | CN1CC=C(c2cccn2C)CC1 | 10.32% | 19% | 
27 | CNCc1cn(C)c2ccc(OC)cc12.Cl | 14.24% | 17.26% | 
28 | Cc1nc(N)c(C#N)cc1C(=O)O | 4.41% | -9.15% | 
29 | COc1cc(C2C(C#N)=C(N)Oc3c2ccc2ccccc32)cc(OC)c1OC (configuration not stated) | 6.42% | 8.07% | 
30 | CCOc1nc2nc(C)c(C(=O)O)cc2c(-c2ccccc2)c1C#N | 17.86% | -10.47% | 
31 | C#CCN(C)Cc1cc2cc(OCCCC3CCN(Cc4ccc(OC(=O)N(C)C)c5ncccc45)CC3)ccc2n1C | 11.25% | -10.82% | 
32 | Nc1c2c(nc3ccccc13)CCN(Cc1ccccc1)C2 | 9.97% | 1.56% | 
33 | COc1ccc2c(c1)cc(C[N+](C)(C)C)n2C.[I-] | 13.5% | 12.23% | 
34 | N#CC(C#N)=Cc1ccc(Cl)cc1 | 7.12% | 5.89% | 
35 | CC1CC(=O)Nc2nc3c(c(N)c21)CCCC3 (configuration not stated) | 27.94% | -10.32% | 
36 | Cl.ClCCN1CCCCC1 | 28.78% | 20.05% | 
37 | Cc1ccccc1C=C(C#N)C#N | 3.49% | 0.38% | 
38 | COc1ccc(C=C(C#N)C#N)cc1OC | 14.77% | 13.47% | 
39 | NNCCCc1c[nH]c2ccccc12.O=C(O)/C=C/C(=O)O | 18.22% | 27.72% | 
